The list is not random: actives were taken first. Their share in the collection is about 1.8%.
NRP1-CendR mod = modulators of CendR peptide binding to NRP-1, primary screen, biochemical, fluorescence polarization, uHTS; Neuropilin-1 (Homo sapiens), O14786; FAM-RPARPAR peptide binding to NRP-1; inhibition, % at 25 µM; 0.85% of 360,000 active; AID 602438, 2012;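 active means inhibition or corrected inhibition above about 18%, plus a signal ratio from 0.5 to 1.5, limit read from the data, passing the limit was not always enough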
Target sequence (O14786 whole entry, looked up): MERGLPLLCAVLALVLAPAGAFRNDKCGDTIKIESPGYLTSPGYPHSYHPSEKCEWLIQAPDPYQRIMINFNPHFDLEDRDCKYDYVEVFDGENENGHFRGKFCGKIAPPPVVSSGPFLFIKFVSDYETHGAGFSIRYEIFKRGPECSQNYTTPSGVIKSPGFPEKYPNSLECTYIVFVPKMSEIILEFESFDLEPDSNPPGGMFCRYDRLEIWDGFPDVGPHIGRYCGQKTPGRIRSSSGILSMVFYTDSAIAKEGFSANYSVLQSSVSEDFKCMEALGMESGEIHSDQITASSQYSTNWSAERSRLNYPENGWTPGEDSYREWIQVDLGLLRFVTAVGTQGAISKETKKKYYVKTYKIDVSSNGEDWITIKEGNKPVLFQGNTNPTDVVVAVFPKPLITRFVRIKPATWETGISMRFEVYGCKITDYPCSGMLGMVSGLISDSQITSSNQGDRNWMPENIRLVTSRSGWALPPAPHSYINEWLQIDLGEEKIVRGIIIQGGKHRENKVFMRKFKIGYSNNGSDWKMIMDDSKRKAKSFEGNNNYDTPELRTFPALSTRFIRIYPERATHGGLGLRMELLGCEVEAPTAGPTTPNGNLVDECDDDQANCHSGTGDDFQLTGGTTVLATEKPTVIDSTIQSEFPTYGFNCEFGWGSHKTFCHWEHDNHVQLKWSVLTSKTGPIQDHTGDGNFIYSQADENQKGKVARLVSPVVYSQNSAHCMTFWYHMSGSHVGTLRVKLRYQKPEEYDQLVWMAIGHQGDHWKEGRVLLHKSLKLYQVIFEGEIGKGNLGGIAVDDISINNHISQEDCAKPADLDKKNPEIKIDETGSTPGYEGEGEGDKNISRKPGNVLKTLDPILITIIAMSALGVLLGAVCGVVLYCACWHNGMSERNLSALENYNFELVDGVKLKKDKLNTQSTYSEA
ARNT TACC3 PPI = disruptors of ARNT/TACC3 protein interaction, primary screen, biochemical, AlphaScreen, single concentration; inhibition, % at 9.99 µM; Transforming acidic coiled-coil-containing protein 3 (Homo sapiens), Q9Y6A5; 0.66% of 390,000 active; AlphaScreen His-ARNT PAS-B/GST-TACC3 binding, luminescence; TACC3 fragment carries E629A point mutation; AID 623870, 2012;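 active means mean inhibition of replicates at least 50% and at least half of replicates each reaching 50%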;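 further: 0% = complete ARNT plus TACC3 wells and 100% = ARNT alone without TACC3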
iPSC survival up = enhancers of single-cell hiPSC survival, primary screen, ATPlite luminescence. 100% = ROCK inhibitor wells, 0% = DMSO. survival enhancement, % at 20 µM. 0.044% of 360,000 active; in the data active means survival enhancement above about 18%;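 further: cells exposed to compounds for 16 hours before the ATP read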
GSIS activator = GLuc luminescence reporter in INS-1E cells, primary screen for activators of glucose-dependent secretion of insulin; INS-1E GLuc reporter insulin secretion, 2-3 h; activation, % at 16.6 µM; 0.61% of 370,000 active; AID 743287, 2014;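 active means lowest replicate activation of at least 40%, so every replicate reaches that level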;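 further: 0% = median of neutral control wells and 100% = median of IBMX positive control wells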
ABCB6 inh MLPCN = ABCB6 transporter inhibitors, primary screen, K562-ABCB6 cells, flow cytometry, MLPCN library; ATP-binding cassette sub-family B member 6 (Homo sapiens), Q9NP58; K562-ABCB6 porphyrin accumulation, 1 h; stronger effect = lower value; fluorescence ratio to DMSO, % at 10 µM; 0.19% of 360,000 active; AID 602162, 2011;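 active means fluorescence ratio to DMSO below 75%, the collection mean minus 3 SD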;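 further: signal is porphyrin accumulated inside mitochondria; 100% equals median channel fluorescence of DMSO control wells; lower ratio means ABCB6 inhibition with less porphyrin fluorescence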
Active calls of the source: *; nt = no result shown; ! = not confirmed by another sample.

SMILES	NRP1-CendR mod	ARNT TACC3 PPI	iPSC survival up	GSIS activator	ABCB6 inh MLPCN
CN(C(=O)COC(=O)c1cnc(Cl)c(Cl)c1)C1CCS(=O)(=O)C1 (centres undefined)	-4	5	-1	16	102
Cc1cc(-n2c(SCC(=O)Nc3ccc(F)c(F)c3)nc3n[nH]c(C)c3c2=N)ccc1Cl	-3	-5	0	250*	121
COc1ccc(/C=N/NC(=O)c2cc(C(C)(C)C)[nH]n2)cc1COc1ccc(F)cc1F	39*	0	-1	-13	95
COc1cccc(/C=N/NC(=O)CNC(=O)c2ccc3c(c2)OCCO3)c1O	2	13	1	-6	100
O=C(NCc1cc(F)cc(F)c1)[C@@H]1[C@@H](CO)[C@@H]2Cn3c(cccc3=O)[C@H]1N2C(=O)c1ccccn1	nt	nt	nt	22	nt
COc1cc(OC)c(C(=O)OCC(=O)Nc2cc(C)on2)cc1OC	36*	-9	-1	-8	95
CC1CCC(NC(=O)C2CCC(CNS(=O)(=O)c3cccc4cccnc34)CC2)CC1 (centres undefined)	21*	-4	0	4	112
CC(=O)N1CCCc2cc(S(=O)(=O)CCC(=O)Nc3cccc(C)c3C)ccc21	22	1	0	-7	99
CN(C)CC#Cc1ccc([C@H]2[C@H](CO)N3CCCCN(C(=O)C4CCCC4)C[C@@H]23)cc1	nt	5	nt	nt	nt
CCCCc1nc(N)c(C#N)c(-c2ccco2)c1CCC	-10	-7	0	62*	103
COc1ccccc1C(C)Nc1ccc(S(=O)(=O)N2CCN(C)CC2)cc1[N+](=O)[O-] (centres undefined)	14	65*	0	-32	106
COc1ccc(-c2csc(NCc3ccco3)n2)cc1C	23*	0	-3	nt	104
CC=Cc1ccc2n(c1=O)C[C@@H]1[C@@H](CO)[C@H](C(=O)NCCC)[C@H]2N1C(=O)C1CCC1 (mixture of isomers)	nt	nt	nt	3	nt
Cc1nc(N)c(C#N)c(-c2cccnc2)c1-c1ccccc1	1	-3	1	41*	96
CCOC(=O)c1ccc2ncc(C(=O)OCC)c(NCCN3CCOCC3)c2c1	5	-10	0	18	94
Cc1cccc(NC(=O)CSc2cccc3cccnc23)c1	-8	57*	-1	-11	97
Cc1cccc(NC(=O)c2ccc(OCc3c(C)noc3C)cc2)c1	29*	-2	0	36	101
CCCC(=O)N1CC2(C1)CN(Cc1nccs1)[C@@H](CO)c1[nH]c3cc(OC)ccc3c12	nt	nt	nt	7	nt
CC(C)NC(=O)c1cc2c(=O)n3ccccc3nc2s1	6	-7	0	-1	79
COc1cc(OC)cc(C(=O)Nc2cccnc2)c1	11	-6	0	11	100
CCS(=O)(=O)N1CC2(CN(C(=O)Nc3cccc(F)c3)[C@H](CO)c3c2c2ccc(OC)cc2n3C)C1	nt	nt	nt	-25	nt
O=[N+]([O-])c1cc(/C=N/OCc2c(Cl)cccc2Cl)ccc1N1CCOCC1	-6	11	1	nt	54*
CCS(=O)(=O)Nc1ccc2c(c1)C(=O)N(C)C[C@H](OC)[C@@H](C)CN(Cc1ccccn1)[C@H](C)CO2	nt	7	nt	6	nt
CS(=O)(=O)c1nc(S(=O)(=O)c2ccc(Cl)cc2)c(N2CCCCC2)s1	12	0	0	12	95
CCOC(=O)C1=C(COC(=O)Cc2ccccc2F)NC(=O)NC1C (centres undefined)	-7	0	0	42*	103
SMILES	NRP1-CendR mod	ARNT TACC3 PPI	iPSC survival up	GSIS activator	ABCB6 inh MLPCN
O=C(C[C@H]1C[C@H]2c3cc(NC(=O)c4cccnc4)ccc3O[C@H]2[C@H](CO)O1)NCc1ccccc1	nt	-5	nt	-1	nt
Cc1ccc(C2C(C(=O)c3ccco3)=C(O)C(=O)N2c2nnc(C)s2)cc1 (centres undefined)	16	-10	2	nt	99
CCOCC(=O)Nc1c(C(=O)OCC)oc2ccccc12	1	-7	4	44*	105
O=C(N/N=C/c1c(O)n(-c2ccc(Cl)cn2)c(=O)c2ccccc12)C1CC1	-36	68*	-1	-2	101
CCC(CC)NC(=O)c1ccc2nc[nH]c2c1	29*	-1	6	4	91
O=C(Nc1nnc(-c2ccccc2Cl)o1)c1cccnc1	-3	54*	2	16	110
C[C@@H]1CN([C@H](C)CO)C(=O)Cc2cc(NC(=O)Nc3cccc4ccccc34)ccc2O[C@@H]1CN(C)C(=O)Nc1ccc2c(c1)OCO2	nt	nt	nt	5	nt
O=C(C[C@@H]1C/C=C\CC[C@H](Cc2ccc(F)cc2)C(=O)OC[C@@H]2CCCN2C1=O)NCCO	20*	-11	0	33	98
COc1ccc(OC)c(NC(=O)c2cc3c(Cl)nc4ccccc4c3s2)c1	3	-24	-1	52*	98
COc1ccc2c3c(n(C)c2c1)[C@@H](CO)N(Cc1ccc2c(c1)OCO2)CC31CN(C(=O)c2ccc3c(c2)OCO3)C1	nt	nt	nt	-2	nt
Cc1cc(NC2=CC(=O)C(=O)c3ccccc32)no1	28*	37*	2	-37	100
Cn1c(=O)[nH]c(=O)c2c1nc(N1CCCCC1)n2C/C=N/Nc1ccc(C(=O)O)cc1	0	-5	0	49*	96
OCc1ccccc1OCCOc1ccc(Cl)c2cccnc12	-3	-4	1	-5	99
CN1C(=O)c2cc(NC(=O)C3CCCCC3)ccc2OC[C@H]2O[C@H](CC(=O)NCCc3ccncc3)CC[C@@H]21	nt	1	nt	0	nt
O=C(Nc1ccc(C(F)(F)F)cc1)N1C[C@@H]2N[C@H](C1)C2c1ccc(-c2ccccc2)cc1 (some centres undefined)	nt	nt	nt	755*!	nt
CCCC#Cc1cnc2c(c1)C(=O)N([C@@H](C)CO)C[C@H](C)[C@@H](CN(C)C(=O)C1CCOCC1)O2	nt	-3	nt	3	nt
COc1cc([N+](=O)[O-])cc(/C=N/NC(=O)c2cc(C)nc3ccccc23)c1O	-41	64*	0	-8	97
Fc1cnc(N2CCOCC2)nc1N1CCc2ccccc21	11	-5	-2	nt	121
C=CCn1c(COc2ccc(F)cc2)nnc1SCC(=O)NC1CCS(=O)(=O)C1 (centres undefined)	14	nt	1	9	71*
COc1cccc(CNC(=O)C[C@H]2C=C[C@@H](NS(=O)(=O)c3ccccc3OC)[C@@H](CO)O2)c1	nt	nt	nt	11	nt
C/C=C/Cn1c(N2CCCCCC2)nc2c1c(=O)[nH]c(=O)n2C	-12	-5	5	62*	93
O=C(Nc1cccc(S(=O)(=O)C(F)(F)F)c1)[C@@H]1O[C@H](CO)[C@@H](O)[C@H]1O	3	nt	0	43*	106
COc1ccc(CC(=O)NCCCCc2ccccc2)cc1OC	5	-6	1	-20	97
Cc1cccc(NC(=S)Nc2ccccn2)c1C	6	-5	4	41*	97
